Assay results taken from PubChem BioAssay (NCATS).
Inconclusive results are not listed. The source made the active and inactive calls. Unless noted, the call rests on the fitted dose curve; in most records, active means well fitted curve in the direction sought with a large enough effect; inconclusive means small, poorly fitted or top-dose-only effect, or another doubt; inactive means no such curve, though single readings can be large; an effect the other way counts as inactive or inconclusive.

What was measured:
[1] = target: Metallo-beta-lactamase type 2 (Klebsiella pneumoniae) (UniProt C7C422); experiment: qHTS to identify inhibitors of the New Delhi Metallo-beta-lactamase (NDM): assay validation screen against the NCATS LOPAC Collection (AID 1794843);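 further: nitrocefin turnover by NDM-1 measured as 485 nm absorbance at plateau; on the % scale 0 is the no-effect control and ±100 the full control effect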
In short: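 NDM-1 at 2 nM final in 50 mM HEPES pH 7.0, 1 uM ZnSO4, 0.01% Tween20, preincubated with LOPAC compounds pinned in DMSO; 50 uM nitrocefin (stock) added. Hydrolysis read as absorbance at 485 nm in the plateau phase.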

[2] = target: Glutathione peroxidase 1 (Homo sapiens) (UniProt P07203); experiment: Primary qHTS Assay for Inhibitors of Recombinant Selenoprotein Glutathione Peroxidase 1 (GPX1) (AID 1845191); further: nearly all actives have a fitted effect of over 65% in size; further: potency means the concentration at half of the fitted maximal effect; on activity, negative = inhibition: on the % scale 0 is the no-effect control and ±100 the full control effect
In short: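 GR-coupled readout: NADPH consumption tracked by fluorescence, ex 340/em 450 nm, at t=0 and after 15 min at RT. Final mix 10 nM GPX1, 1 mM GSH, 0.5 mM CHP, 0.5 mM NADPH, 100 nM GR, 0.01% BSA, following 30 min enzyme–compound preincubation.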

[3] = target: Phospholipid hydroperoxide glutathione peroxidase GPX4 (Homo sapiens) (UniProt P36969); experiment: Primary qHTS Assay for Inhibitors of Recombinant Selenoprotein Glutathione Peroxidase 4 (GPX4) (AID 1845192); conditions: outcome: dose series up to 50 µM unless noted; further: nearly all actives have a fitted effect of over 65% in size
In short: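 Steps: GPX4 plus compound, 30 min RT; add GR/GSH/NADPH master mix; start with cumene hydroperoxide; read 340/450 nm fluorescence at 0 and 15 min. Finals were 200 nM GPX4, 1 mM GSH, 0.5 mM CHP, 0.5 mM NADPH, 100 nM GR.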

[4] = qHTS drug screen for cell cycle checkpoint inhibitors in PARPi-resistant BRCA-mutant ovarian cancer cell lines. (AID 1963452; calls by dose curve); conditions: PEO1/OlaR viability, CellTiter-Glo luminescence, 96 h, stronger effect = lower value
In short: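 PEO1, PEO4 and PEO1/OlaR ovarian cancer cells, 600 per well, exposed 96 h at 37C to a dilution series. Viability read by CellTiter-Glo luminescence, normalized to DMSO and empty wells; activity summarized as Z-AUC.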

[5] = qHTS profiling for inhibitors of Plasmodium falciparum proliferation (AID 504749); further: nearly all actives have a fitted effect of over 60% in size; further: potency means the concentration at half of the fitted maximal effect;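 on activity, negative = inhibition: 0% = DMSO vehicle and full inhibition = artemisinin control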; conditions: P. falciparum in erythrocytes, SYBR Green DNA, 72 h
In short: (§1)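 SYBR Green fluorescence (ex 485 nm, em 535 nm) reports parasite DNA after 72 h compound exposure of infected red cells at 0.3% parasitemia, 2.5% hematocrit; signal normalized to 0.29 uM artemisinin and vehicle wells.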

[6] = tested on: 3D7; experiment: as above; conditions: P. falciparum in erythrocytes, SYBR Green DNA, 72 h; series mostly up to 28.7 µM
In short: as §1

[7] = tested on: 7G8; experiment: as above; conditions: P. falciparum in erythrocytes, SYBR Green DNA, 72 h; series mostly up to 28.7 µM
In short: as §1

[8] = tested on: AA1029; experiment: as above; conditions: P. falciparum in erythrocytes, SYBR Green DNA, 72 h; series mostly up to 28.7 µM
In short: as §1

[9] = tested on: AS120; experiment: as above; conditions: P. falciparum in erythrocytes, SYBR Green DNA, 72 h; series mostly up to 28.7 µM
In short: as §1

[10] = tested on: ATS189; experiment: as above; conditions: P. falciparum in erythrocytes, SYBR Green DNA, 72 h; series mostly up to 28.7 µM
In short: as §1

[11] = tested on: ATS95; experiment: as above; conditions: P. falciparum in erythrocytes, SYBR Green DNA, 72 h; series mostly up to 28.7 µM
In short: as §1

[12] = tested on: C2A; experiment: as above; conditions: P. falciparum in erythrocytes, SYBR Green DNA, 72 h; series mostly up to 28.7 µM
In short: as §1

[13] = tested on: CP185; experiment: as above; conditions: P. falciparum in erythrocytes, SYBR Green DNA, 72 h; series mostly up to 28.7 µM
In short: as §1

[14] = tested on: CP191; experiment: as above; conditions: P. falciparum in erythrocytes, SYBR Green DNA, 72 h; series mostly up to 28.7 µM
In short: as §1

[15] = measured here: PEO1 parental Z-AUC
[16] = at 28.7 µM (top of the series), parasite line A
[17] = at 28.7 µM (top of the series), parasite line B
[18] = at 12.8 µM (top of the series), parasite line A
[19] = at 12.8 µM (top of the series), parasite line B

Sequence of Metallo-beta-lactamase type 2 (Klebsiella pneumoniae) (C7C422 whole entry, looked up): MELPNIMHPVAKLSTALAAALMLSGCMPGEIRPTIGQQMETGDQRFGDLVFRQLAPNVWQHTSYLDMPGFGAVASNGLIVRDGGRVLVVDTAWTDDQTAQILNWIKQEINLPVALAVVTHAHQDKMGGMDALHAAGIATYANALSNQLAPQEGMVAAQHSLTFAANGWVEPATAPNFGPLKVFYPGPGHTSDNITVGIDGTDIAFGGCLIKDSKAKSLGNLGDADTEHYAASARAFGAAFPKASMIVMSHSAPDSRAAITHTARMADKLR
Sequence of Glutathione peroxidase 1 (Homo sapiens) (P07203 whole entry, looked up): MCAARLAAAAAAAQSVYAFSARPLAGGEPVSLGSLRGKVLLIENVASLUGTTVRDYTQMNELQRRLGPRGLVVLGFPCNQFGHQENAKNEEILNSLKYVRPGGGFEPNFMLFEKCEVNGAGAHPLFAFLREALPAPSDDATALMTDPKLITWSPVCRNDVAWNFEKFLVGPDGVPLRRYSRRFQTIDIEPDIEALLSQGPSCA
Sequence of Phospholipid hydroperoxide glutathione peroxidase GPX4 (Homo sapiens) (P36969 whole entry, looked up): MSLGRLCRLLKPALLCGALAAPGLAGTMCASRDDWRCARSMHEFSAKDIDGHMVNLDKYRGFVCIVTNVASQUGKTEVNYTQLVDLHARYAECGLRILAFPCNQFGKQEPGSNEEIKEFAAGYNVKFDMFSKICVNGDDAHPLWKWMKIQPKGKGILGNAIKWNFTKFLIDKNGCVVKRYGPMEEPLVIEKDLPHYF

CCCN(CCC)C(=O)C(CCC(=O)O)NC(=O)c1ccccc1 (stereo not given)
inactive: Potency [1] | Potency [2] | outcome [3] | Z-AUC [4] 0.987
0.633: Z-AUC [4, 15]
0.925: Z-AUC ([4]; measured here: PEO4 Z-AUC)

CC(N=C(NC#N)Nc1ccncc1)C(C)(C)C (stereo not given)
inactive: Potency [1] | Potency [2] | outcome [3] | activity, negative = inhibition [5, 16] -3.66% | activity, negative = inhibition [5, 17] -7.16% | Potency [6] | Potency [7] | Potency [8] | Potency [9] | Potency [10] | Potency [11] | Potency [12] | Potency [13] | Potency [14]

CC(=O)[C@@]1(O)CC[C@H]2[C@@H]3CCC4=CC(=O)CC[C@]4(C)[C@H]3CC[C@@]21C
inactive: Potency [1] | Potency [2] | outcome [3] | activity, negative = inhibition [5, 16] -9.44% | activity, negative = inhibition [5, 17] 1.51% | Potency [6] | Potency [7] | Potency [8] | Potency [9] | Potency [10] | Potency [11] | Potency [12] | Potency [13] | Potency [14]

C[N+](C)(C)CCCCCCCCCC[N+](C)(C)C
active: Potency ([5]; parasite line A) 3.98 µM | Potency ([5]; parasite line B) 1.58 µM | Potency [6] 5.62 µM | Potency [7] 5.01 µM | Potency [8] 5.62 µM | Potency [9] 3.16 µM | Potency [10] 4.47 µM | Potency [11] 3.16 µM | Potency [12] 5.62 µM | Potency [13] 4.47 µM | Potency [14] 3.55 µM
inactive: Potency [1] | Potency [2] | outcome [3]

CC(C)COCC(CN(Cc1ccccc1)c1ccccc1)N1CCCC1 (stereo not given)
0.789: Z-AUC [4, 15]
0.389: Z-AUC ([4]; measured here: PEO4 Z-AUC)
inactive: Potency [1] | Potency [2] | outcome [3] | Z-AUC [4] 1.09 | Potency [6] | Potency [10] | Potency [12] | Potency [14]

COCC(=O)O[C@]1(CCN(C)CCCc2nc3ccccc3[nH]2)CCc2cc(F)ccc2[C@@H]1C(C)C
active: Potency ([5]; parasite line A) 3.55 µM | Potency ([5]; parasite line B) 5.01 µM | Potency [6] 7.94 µM | Potency [7] 1.12 µM | Potency [8] 0.794 µM | Potency [9] 1.26 µM | Potency [10] 3.98 µM | Potency [11] 1.26 µM | Potency [12] 0.562 µM | Potency [13] 4.47 µM | Potency [14] 4.47 µM
inactive: Potency [1] | Potency [2] | outcome [3]

C[N+](C)(C)CCOC(N)=O
inactive: Potency [1] | Potency [2] | outcome [3] | activity, negative = inhibition [5, 16] 16.8% | activity, negative = inhibition [5, 17] 9.29% | Potency [6] | Potency [7] | Potency [8] | Potency [9] | Potency [10] | Potency [11] | Potency [12] | Potency [13] | Potency [14]

CC(=O)OCC1=C(C(=O)O)N2C(=O)[C@@H](NC(=O)Cc3cccs3)[C@H]2SC1
inactive: Potency [1] | outcome [3] | activity, negative = inhibition [5, 16] 5.33% | activity, negative = inhibition [5, 17] 13.1% | Potency [6] | Potency [7] | Potency [8] | Potency [9] | Potency [10] | Potency [11] | Potency [12] | Potency [13] | Potency [14]
active: Potency [2] 10.1 µM

Cc1cc(C)c(/C=C2\C(=O)Nc3ccccc32)[nH]1
0.596: Z-AUC [4, 15]
0.161: Z-AUC ([4]; measured here: PEO4 Z-AUC)
inactive: Potency [1] | Potency [2] | outcome [3] | Z-AUC [4] 0.918 | activity, negative = inhibition [5, 16] 2.71% | activity, negative = inhibition [5, 17] 10.1% | Potency [6] | Potency [7] | Potency [8] | Potency [9] | Potency [10] | Potency [11] | Potency [12] | Potency [13] | Potency [14]

OC(CCN1CCCCC1)(c1ccccc1)C1CCCCC1 (stereo not given)
active: Potency [7] 8.91 µM
inactive: Potency [1] | Potency [2] | outcome [3] | activity, negative = inhibition [5, 16] -22% | activity, negative = inhibition [5, 17] -4.19% | Potency [6] | Potency [10] | Potency [12] | Potency [13] | Potency [14]

CC(=O)Oc1cc(C(C)C)c(OCCN(C)C)cc1C
inactive: Potency [1] | Potency [2] | outcome [3] | activity, negative = inhibition [5, 18] 4.04% | activity, negative = inhibition [5, 19] -3.15% | Potency [6] | Potency [7] | Potency [8] | Potency [9] | Potency [10] | Potency [11] | Potency [12] | Potency [13] | Potency [14]

CCOC(=O)c1cnc2c(cnn2CC)c1NN=C(C)C
active: Potency [7] 11.2 µM
inactive: Potency [1] | Potency [2] | outcome [3] | activity, negative = inhibition [5, 16] 15.4% | activity, negative = inhibition [5, 17] -4.13% | Potency [6] | Potency [8] | Potency [9] | Potency [10] | Potency [11] | Potency [12] | Potency [13] | Potency [14]

O=C1NCN(c2ccccc2)C12CCN(CCCC(c1ccc(F)cc1)c1ccc(F)cc1)CC2
active: Potency ([5]; parasite line A) 3.16 µM | Potency ([5]; parasite line B) 7.94 µM | Potency [6] 3.55 µM | Potency [7] 3.16 µM | Potency [8] 5.01 µM | Potency [9] 4.47 µM | Potency [10] 10 µM | Potency [11] 8.91 µM | Potency [12] 7.08 µM | Potency [13] 10 µM | Potency [14] 5.62 µM
inactive: Potency [1] | Potency [2] | outcome [3]

CC(C)(Oc1ccc(CCNC(=O)c2ccc(Cl)cc2)cc1)C(=O)O
inactive: Potency [1] | Potency [2] | outcome [3] | activity, negative = inhibition [5, 18] -1.93% | activity, negative = inhibition [5, 19] -2.04% | Potency [6] | Potency [7] | Potency [8] | Potency [9] | Potency [10] | Potency [11] | Potency [12] | Potency [13] | Potency [14]

OCCN1CCN(CC/C=C2/c3ccccc3Sc3ccc(C(F)(F)F)cc32)CC1
active: Potency ([5]; parasite line A) 8.91 µM | Potency ([5]; parasite line B) 11.2 µM | Potency [6] 12.6 µM | Potency [7] 3.16 µM | Potency [8] 8.91 µM | Potency [9] 11.2 µM | Potency [10] 7.94 µM | Potency [14] 5.01 µM
inactive: Potency [1] | Potency [2] | outcome [3]
